Bioassay records as filed in PubChem.
An excerpt weighted towards active compounds, which were near 4.7% of everything screened.
PLK1 PBD inh: Plk1 polo box domain binding inhibitors, primary screen, biochemical, fluorescence polarization; Serine/threonine-protein kinase PLK1 (Homo sapiens), P53350; Plk1 PBD phosphopeptide binding; inhibition, %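 (tested at about 20 µM)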; 97,000 tested, 0.13% active; AID 693, 2007; in the data active = inhibition above about 34%, passing the limit was not always enough
PTK2B oligo ant: antagonists of Pyk2 self-association, primary screen, Q293 cells, FERM NanoBiT luminescence, HTS. z-score (the deposit names both 25 µM and 10 µM). active compounds read low. Protein-tyrosine kinase 2-beta (Homo sapiens), Q14289. 99,000 tested, 0.83% active. AID 1347419, 2020;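 active = Z-score of -3 or lower, scaled per plate to the spread of control and sample wells; inactive = z-score above -3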;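 note: negative z-score means lost luminescence so less FERM oligomerization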
Cav3 T inh: Cav3.2 calcium influx blockers – cell-based, Fluo-4 calcium fluorescence, FDSS, MLSMR library, primary screen | Voltage-dependent T-type calcium channel subunit alpha-1H (Homo sapiens), O95180 | Cav3.2-expressing cells; active compounds read low | B-score at 10 µM | 100,000 tested, 4% active;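 active = single-dose well whose peak fluorescence ratio is a statistical outlier from its plate by either plate-standardised score or position-corrected B-score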
hDAT+cocaine: changed hDAT dopamine uptake under cocaine IC80, either direction, primary screen, cocaine antagonist project, cell-based, LLC-PK1 hDAT, [14C]-dopamine uptake, MLSMR; Sodium-dependent dopamine transporter (Homo sapiens), Q01959; LLC-PK1 hDAT cells, [14C]-dopamine uptake with cocaine IC80; actives deviate in either direction; B-score at 10 µM; 110,000 tested, 1.3% active; AID 449768, 2010;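 active = Z score or B-score, a plate-position-corrected score, falls beyond the plate's 99.7% confidence bounds, in either direction; inactive = both scores lie inside the 99.7% bounds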
Target sequence (Q01959 whole entry, looked up): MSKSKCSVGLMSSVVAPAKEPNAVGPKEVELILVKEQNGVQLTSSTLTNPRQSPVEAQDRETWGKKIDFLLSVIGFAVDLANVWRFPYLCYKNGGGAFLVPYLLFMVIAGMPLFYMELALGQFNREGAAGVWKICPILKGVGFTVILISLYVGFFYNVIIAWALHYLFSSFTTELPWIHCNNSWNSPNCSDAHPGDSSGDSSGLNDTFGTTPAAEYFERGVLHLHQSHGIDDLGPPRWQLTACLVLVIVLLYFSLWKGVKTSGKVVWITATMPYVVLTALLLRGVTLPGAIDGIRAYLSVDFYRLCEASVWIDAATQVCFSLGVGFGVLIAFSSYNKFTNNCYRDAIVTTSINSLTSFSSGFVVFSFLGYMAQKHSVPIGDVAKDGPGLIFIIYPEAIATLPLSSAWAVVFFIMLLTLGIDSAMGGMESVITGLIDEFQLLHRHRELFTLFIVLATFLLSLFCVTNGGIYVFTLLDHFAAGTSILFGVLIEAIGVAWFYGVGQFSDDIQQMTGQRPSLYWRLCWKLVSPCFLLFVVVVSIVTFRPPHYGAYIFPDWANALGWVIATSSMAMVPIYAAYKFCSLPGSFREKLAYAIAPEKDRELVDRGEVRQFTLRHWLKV
SDO1 yeast rescue: growth rescue of sdo1-depleted yeast, primary screen, S. cerevisiae, bone marrow failure model | S. cerevisiae sdo1-depleted JHY4D growth rescue, OD600 30 h; active compounds read high; pdr5 snq2 efflux-pump mutant strain | z-score at 10 µM | 140,000 tested, 0.21% active;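 active = z-score above 3 at both the 24 hr and the 30 hr optical density reads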
PLK1 kinase inh: human PLK1 kinase inhibitors, primary screen, biochemical, TR-FRET | recombinant PLK1 kinase, TR-FRET peptide phosphorylation | inhibition, % at 10 µM | Serine/threonine-protein kinase PLK1 (Homo sapiens), P53350 | 97,000 tested, 0.53% active;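 active = inhibition of 50% or more in the single-concentration screen; inactive = inhibition below 50%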
Each line names hits and unclear results; the compound was inactive in the other large screens.

Cc1nc2ccc(-c3ccccc3)cc2o1	hDAT+cocaine 0.819
CC(=O)N1CCN(CC(=O)Nc2ccccc2Sc2ccccc2)CC1	none (no result: PLK1 PBD inh, PTK2B oligo ant, Cav3 T inh, hDAT+cocaine, PLK1 kinase inh)
COc1ccccc1OCCSc1nnnn1-c1ccc(C)cc1	Cav3 T inh -5 (no result: PTK2B oligo ant)
CCCNC(=O)NC(=O)CSc1nc2cc(C(=O)OC)ccc2c(=O)n1-c1ccccc1	PTK2B oligo ant -3.1
Cc1cc(NC(=O)CSc2cn(CCNC(=O)c3ccccc3)c3ccccc23)no1	none (no result: PTK2B oligo ant)
O=C(Oc1ccc([N+](=O)[O-])cc1)c1cncc(Br)c1	none (no result: PLK1 PBD inh, PTK2B oligo ant, Cav3 T inh, hDAT+cocaine, PLK1 kinase inh)
COc1ccc(C(c2nnnn2Cc2cccs2)N2CCN(c3ccccc3F)CC2)cc1OC (stereo not given)	PTK2B oligo ant -3.6 (no result: PLK1 PBD inh, PLK1 kinase inh)
CCC(=O)Nc1cc(NC(=O)CSc2ncc(-c3ccc(F)cc3)n2Cc2ccco2)ccc1C	Cav3 T inh -8.8
CCOC(=O)COc1ccc(S(=O)(=O)NCc2ccncc2)cc1	Cav3 T inh -5.31
CCn1c(SCC#N)nc2c(c1=O)C1(CCCC1)Cc1ccccc1-2	Cav3 T inh -6.9
Cc1cc(=O)oc2ccc(OC(C)C(=O)O)cc12 (stereo not given)	none (no result: PLK1 PBD inh, PTK2B oligo ant, Cav3 T inh, hDAT+cocaine, PLK1 kinase inh)
CNC(=O)NC(=O)CSc1nc2cc(C(=O)OC)ccc2c(=O)n1-c1ccccc1	none
Cc1cc(C)n2nc(-c3sccc3-n3cccc3)cc2n1	hDAT+cocaine -2.61
O=C1C2CC=CCC2C(=O)N1c1ccc(NCCc2ccc(O)cc2)c([N+](=O)[O-])c1 (stereo not given)	none (no result: PLK1 PBD inh, PTK2B oligo ant, Cav3 T inh, hDAT+cocaine, PLK1 kinase inh)
CC(C)CCSc1nc(N2CCOCC2)c2c(c1C#N)CC(C)(C)OC2	Cav3 T inh -3.8
CC(C)(C)OC(=O)NCCCC1=CC2=CC(=O)C(C)(OC(=O)C3CCCC3)C(=O)C2=CO1 (stereo not given)	none (no result: PLK1 PBD inh, PTK2B oligo ant, SDO1 yeast rescue, PLK1 kinase inh)
COc1ccc2c(c1)C=C(C(=O)NCc1ccc(Cl)cc1)CO2	Cav3 T inh -6.7
Cc1cc(N2CCC3(CC2)OCCO3)n2nc(C)c(-c3ccc(Cl)cc3)c2n1	none (no result: PTK2B oligo ant, Cav3 T inh, hDAT+cocaine, SDO1 yeast rescue)
Cc1sc(NC(=S)NC(=O)C(C)(C)C)c(C(N)=O)c1C	none
O=C(CSCc1cccc(Cl)c1)N1CCN(Cc2ccc3c(c2)OCO3)CC1	Cav3 T inh -5.1
Nc1ccc(S(=O)(=O)N2CCCc3ccccc32)cc1	hDAT+cocaine 2.3 (no result: PTK2B oligo ant)
Cc1nc2sc(C(c3ccco3)N3CCN(C(c4ccccc4)c4ccccc4)CC3)c(O)n2n1 (stereo not given)	Cav3 T inh -5.4 (no result: PLK1 PBD inh, PTK2B oligo ant, SDO1 yeast rescue, PLK1 kinase inh)
O=S(=O)(c1ccccc1)n1nc(-c2ccccc2)nc1NCc1ccco1	Cav3 T inh -4.52
CCC(c1nnnn1CCOC)N1CCN(c2cccc(C(F)(F)F)c2)CC1 (stereo not given)	none
O=C(N/N=C/c1ccc(Br)o1)/C(=C/c1ccc([N+](=O)[O-])cc1)NC(=O)c1ccccc1	Cav3 T inh -4.9
O=C(Cc1cccc2ccccc12)NNC(=O)Nc1cccc(Cl)c1	Cav3 T inh -7.9
CCCCC(=O)Nc1cccc(-c2nnc(-c3ccccc3)o2)c1	hDAT+cocaine 2.8
O=C(c1ccc(C(=O)N2CCCCCC2)cc1)N1CCCCCC1	none
COc1ccc(C(=O)Nc2ccc(Cl)cc2C(=O)N2CCCC(C)C2)cc1OC (stereo not given)	none (no result: PLK1 PBD inh, PTK2B oligo ant, Cav3 T inh, hDAT+cocaine, PLK1 kinase inh)
O=C(CC(Nc1ccc(F)cc1)C(=O)OCC(=O)c1cccs1)c1ccccc1 (stereo not given)	none (no result: PLK1 PBD inh, PTK2B oligo ant, Cav3 T inh, hDAT+cocaine, PLK1 kinase inh)
CCCNC(=S)N1CCC(c2nc3cc(C)c(C)cc3[nH]2)CC1	none
CC(C)Cc1cc(C(=O)N2N=C(C(F)F)CC2(O)C(F)F)c2ccccc2n1 (stereo not given)	Cav3 T inh -7.04
CCN(CC)C(=O)/C(=C\c1cccc([N+](=O)[O-])c1)NC(=O)c1ccco1	none (no result: PLK1 PBD inh, PTK2B oligo ant, Cav3 T inh, hDAT+cocaine, PLK1 kinase inh)
